Results reported in PubChem BioAssay (NCI).
Compounds without any hit were thinned out: in the full panel of roughly 83,000, 20% have a hit.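 Note: values are percent growth. 100 is the growth of untreated cells, values between 100 and 0 indicate rising inhibition; between -100 and 0 indicates cell death.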 Values without a mark were called inactive. Calls of active or inactive are those of the source. How the source made its calls: active means growth percent below 10; inactive means the rest.

Columns and labels:
Experiment in all cases: NCI-60 one-dose screen, 48 h (100 = growth as untreated, 0 = no growth, -100 = all killed)
Conditions in all cases: 10 µM unless noted
NCI-H23 lung = system: NCI-H23 lung
NCI-H226 lung = system: NCI-H226 lung
NCI-H322M lung = system: NCI-H322M lung
HOP-62 NSCLC = system: HOP-62 NSCLC
NCI-H460 lung = system: NCI-H460 lung
HOP-92 NSCLC = system: HOP-92 NSCLC
NCI-H522 lung = system: NCI-H522 lung
A549/ATCC NSCLC = system: A549/ATCC NSCLC
786-0 renal = system: 786-0 renal
COLO 205 colon = system: COLO 205 colon

Structure (SMILES)	growth (NCI-H23 lung)	growth (NCI-H226 lung)	growth (NCI-H322M lung)	growth (HOP-62 NSCLC)	growth (NCI-H460 lung)	growth (HOP-92 NSCLC)	growth (NCI-H522 lung)	growth (A549/ATCC NSCLC)	growth (786-0 renal)	growth (COLO 205 colon)
Oc1ccc(CSc2nnc(-c3ccncc3)o2)c2cccnc12	17.7%	22.7%	39.4%	12.3%	4.37% (active)	-20.8% (active)	11.6%	15.4%	31.3%	68.4%
O=C(Cn1cc(CN2C(=O)c3ccc([N+](=O)[O-])cc3C2=O)nn1)Nc1ccccc1Br	98.1%	104%	98.2%	109%	108%	114%	102%	108%	107%	117%
C=C1C(=O)O[C@@H]2/C=C(/C)C3=CC(=O)[C@@](C)(C[C@H](OC(=O)/C(C)=C\C)[C@@H]12)O3	6.39% (active)	34.5%	89.1%	82.4%	27.2%	-11.8% (active)	-82.3% (active)	72.6%	-56.5% (active)	-52.1% (active)
COc1ccccc1/C=C/C(=O)c1nnn(-c2ccc(C(=O)O)cc2)c1C	87.6%	94.7%	92.1%	110%	96.1%	101%	82.4%	90.3%	93.2%	110%
Cc1ccc(NC(=O)c2ccc(CN3CCN(C)CC3)c(C(F)(F)F)c2)cc1Oc1ccc(-c2[nH]nc3ncnc(N)c23)cc1	90.1%	78.4%	96.2%	99.4%	93.5%	103%	84.9%	78.6%	70.9%	52.5%
C=C1C(=O)O[C@@H]2C[C@@H](C)CCC(=O)[C@](C)(OC(C)=O)C[C@H](OC(=O)/C(C)=C\C)[C@@H]12	70.6%	104%	102%	105%	97.3%	80%	11.8%	87.7%	90.8%	28.6%
O=C(COc1ccc(C2SCC(=O)N2c2ccc(F)cc2)cc1)c1ccccc1 (stereo not given)	95.6%	91.7%	98.3%	95.5%	108%	76.7%	84.1%	87.9%	102%	112%
O=c1oc2ccc(-c3ccc(F)cc3F)cc2c(=O)n1-c1cccc(C(F)(F)F)c1	0.0881% (active)	13.4%	3.52% (active)	15%	4.79% (active)	-25.6% (active)	0.254% (active)	9.67% (active)	14.7%	87.3%
COc1ccc(Cn2cc3c(c2-c2ccccc2)CCCc2cnoc2-3)cc1[N+](=O)[O-]	74.8%	66.6%	96.2%	68.6%	56.4%	62.7%	58.2%	66.7%	87.6%	46.8%
Oc1ccc(CSc2nnc(-c3ccncc3)n2-c2ccccc2)c2cccnc12	22.4%	50.8%	34%	17%	5.96% (active)	-7.79% (active)	3.95% (active)	25.5%	29.1%	102%
Cc1ccc(NC(=O)c2cc(/C=C/C(=O)NO)cc(C(F)(F)F)c2)cc1Nc1nccc(-c2cccnc2)n1	2.29% (active)	17.5%	12.8%	-19.1% (active)	2.09% (active)	-30.6% (active)	-73.1% (active)	61.2%	-22% (active)	-65.2% (active)
Oc1ccc(CSc2nnc(-c3ccccc3)o2)c2cccnc12	27.8%	51.2%	25.7%	13.8%	2.23% (active)	-3.86% (active)	22.6%	17.6%	24.5%	98.9%
CS(=O)(=O)c1ccc(-c2nn(-c3ccccc3)cc2/C=N/NC(=O)c2ccncc2)cc1	97.5%	110%	96.9%	105%	114%	96.3%	84.7%	102%	82.6%	110%
Cc1ccc(C2CC(c3ccc(Nc4nc(NCCO)nc(Nc5ccc(Cl)cc5)n4)cc3)=Nc3c(N)nc(N)nc3N2)cc1 (stereo not given)	-81.8% (active)	49.7%	-89.8% (active)	-86.4% (active)	-84.8% (active)	53.4%	-69.4% (active)	57.9%	-91.9% (active)	29.9%
ClC(Cl)c1nc(-c2cccs2)n2nc(-c3ccccc3)cc2n1	4.85% (active)	82.6%	-28.8% (active)	-6.27% (active)	-40.1% (active)	-27.7% (active)	75.1%	-16.1% (active)	40.2%	-40.7% (active)
O=C1CC2(CCOCC2)Oc2ncccc21	72.5%	103%	103%	101%	106%	94.6%	-49.2% (active)	102%	47.7%	-13.7% (active)
c1ccc(-c2c(-c3ccccc3)[n+](Cc3ccc4ccccc4c3)c(-c3ccccc3)n2Cc2ccc3ccccc3c2)cc1	-81% (active)	-66.8% (active)	-97% (active)	-66.9% (active)	-75.6% (active)	-89.8% (active)	-76.2% (active)	-74.3% (active)	-76.9% (active)	-57.8% (active)
O=C1NC(=O)/C(=C/c2ccc(OCc3cc4ccccc4nc3Cl)cc2)S1	87.1%	101%	103%	105%	101%	78.6%	79.8%	99.6%	93.7%	122%
O=C1c2c(c3c4cc(O)ccc4oc3c3[nH]c4ccccc4c23)C(=O)N1O	2.57% (active)	63.6%	2.25% (active)	-25.6% (active)	-6.86% (active)	-8.01% (active)	-5.7% (active)	43.5%	2.62% (active)	61.5%
CCOC(=O)C1=C(C)Nc2nc3ccccc3n2C1c1cccc(Br)c1 (stereo not given)	86.7%	102%	97.6%	74.3%	89.2%	99.3%	37.1%	80.7%	93.5%	81.6%
CC(=O)c1sc(Nc2cccc(Nc3nc(C)c(C)s3)c2)nc1C	63.2%	65.4%	61.7%	77.8%	45.6%	63.6%	46.2%	65.8%	55.7%	77.7%
Nc1nc(-c2cccc([N+](=O)[O-])c2)c(N=Nc2ccccc2Cl)s1	60.8%	70.4%	86.3%	56.1%	41%	31.8%	60.1%	51.8%	52.6%	93.1%
Cc1ccc(-c2nnc3sc(C4=Cc5ccccc5OC=C4)nn23)cc1	96.4%	96.4%	100%	121%	101%	-34.7% (active)	91%	92.3%	95%	120%
O=C(CCCCCCN1CC(=O)N2[C@@H](c3cc(F)cc(F)c3)c3[nH]c4ccccc4c3C[C@H]2C1=O)NO	77.4%	98.1%	75.1%	63.4%	64.4%	49.2%	41.2%	90.5%	90.9%	53.1%
C=CCn1c(SCC(=O)Nc2cccc(C(=O)/C=C/c3ccc(OC)c(OC)c3)c2)nc2ccccc2c1=O	93.2%	83.7%	87.8%	103%	91.7%	84.6%	83.6%	89.1%	100%	116%
